Molecules are shown by their SMILES. Out of some 310,000 compounds screened, about 11,000 (3.5%) were called active. Another 4% or so got no clear call; they are omitted. The call rests on the fitted dose curve; in most records, active means well fitted inhibition curve with a large enough effect; inconclusive means small, poorly fitted or top-dose-only effect, or another doubt; inactive means no such curve, though single readings can be large or run the other way. This excerpt belongs to a sample that is enriched for actives.
Potency means the concentration at half of the fitted maximal effect.

The assay has as its target 4'-phosphopantetheinyl transferase ffp (Bacillus subtilis) (UniProt Q9F4F7). The assay is described as follows: qHTS Assay for Inhibitors of Bacillus subtilis Sfp phosphopantetheinyl transferase (PPTase).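 Further: the enzyme is Sfp with the accession as filed and its product quenches rhodamine fluorescence.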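 On largest response in the series, negative = inhibition: 0% = enzyme reaction without inhibitor and -100% = no enzyme wells.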 As to conditions: Biochemical Sfp PPTase activity. A digest of the protocol:
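Reaction rates are the 30-min fluorescence difference (ex 525, em 598 nm) in wells containing 15 nM Sfp, 5 uM rhodamine-CoA and 12.5 uM BHQ-2-YbbR at pH 7.6 with 10 mM MgCl2.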
In the case of `COc1ccccc1CC(=O)Nc1ccc(S(=O)(=O)N2CCCC2)cc1`, the largest response in the series, negative = inhibition is 4.84% (inactive). The same measure, in the same setting: the same measure for `COc1ccc(NC(=O)CSc2nc(SC)ns2)c(OC)c1`: 8.6% (inactive). Consider `COCCCNC(=O)[C@H]1N2C(=O)c3ccccc3C2SC1(C)C` (some centres not stated), for which the Potency is 56.2 µM (active). For `Cc1cccc(N2C(=O)SC(SC(=Nc3ccccc3)Nc3ccccc3)C2=O)c1` (configuration not stated), the Potency was 10 µM (active). Turning to `Cc1ccc(NS(=O)(=O)c2ccc3c(c2)NC(=O)CO3)cc1`, the largest response in the series, negative = inhibition was 7.8% (inactive). For `Cn1c2ccccc2c(=O)c2c(=O)n(Cc3ccco3)c(COc3ccccc3)nc21`, the Potency was 8.91 µM (active). Same read-out and setting: next, `Cc1ccc(OCc2nnc(SC3CCc4ccccc4C3=O)n2C)cc1` (configuration not stated): 25.1 µM (active). On to `O=C(NC(Cc1ccccc1)C(=O)O)/C(=C\c1ccccc1)NC(=O)c1ccco1` (configuration not stated), for which the largest response in the series, negative = inhibition was 16.2% (inactive).

On to `O=S(=O)(NC1CC1)c1ccc(F)c(F)c1`, for which the largest response in the series, negative = inhibition was 16.5% (inactive). Still for that read-out and setting: the same measure for `Cc1ccc(NC(=O)CCC(=O)c2ccc(Br)cc2)cc1`: 11.8% (inactive). Same read-out and setting: next, `CCCn1c2ccccc2c2cnn(CC(=O)NCCCN3CCCCC3CC)c(=O)c21` (configuration not stated): 4.88% (inactive). Regarding `CC(=O)c1c(-c2ccccc2)c2ccccc2[nH]c1=O`, the largest response in the series, negative = inhibition was 28.5% (inactive). With `CCOC(=O)c1c(-n2cnnn2)sc(C)c1C`, the Potency is 35.5 µM (active). Take `Cc1cccc(NC(=O)C(C)SCc2ccccc2)c1` (configuration not stated): the largest response in the series, negative = inhibition is 3.73% (inactive). Same read-out and setting: next, `COc1ccc2[nH]c(=O)c(CN(Cc3nnnn3CCc3ccccc3)CC3CCCO3)cc2c1` (configuration not stated): 0.899% (inactive).

With `CC(=O)c1cc2c(cc1NC(=O)Cn1nc(-c3ccc(F)cc3)ccc1=O)OCO2`, the largest response in the series, negative = inhibition is 8.25% (inactive). The same measure, in the same setting: the same measure for `O=C(/C=C/c1ccc2c(c1)OCCO2)c1ccc(O)cc1`: -4.02% (inactive). Same read-out and setting: the same measure for `CCN(CC)c1ccc(/C=N/Nc2nc(C)cc(=O)[nH]2)cc1`: -16.8% (inactive); for `COc1ccc(/C=C/c2noc(-c3ccccc3OC(C)=O)n2)cc1`: -16% (inactive). For `Cn1c(=O)[nH]c(=O)c2c1[nH]c(=S)n2Cc1ccccc1`, the Potency is 44.7 µM (active). In the case of `COc1ccc(-c2csc(Cc3nc(O)cs3)n2)cc1`, the largest response in the series, negative = inhibition is -23.9% (inactive). Still for that read-out and setting: next, `CN(C(=O)COC(=O)c1nc(Cl)ccc1Cl)C1CCS(=O)(=O)C1` (configuration not stated): 11% (inactive); `CC(=O)N1CCc2c(sc(NC(=O)CCS(=O)(=O)c3ccccc3)c2C#N)C1`: -1.97% (inactive); `Cc1ccc(Cc2c(C)nc3nc(SCC(=O)NCCN4CCOCC4)nn3c2C)cc1`: -2.31% (inactive). For `CC(=O)c1cccc(OCc2cc(C(=O)NC(C)Cc3cccnc3)no2)c1` (configuration not stated), the largest response in the series, negative = inhibition was 16.6% (inactive). Same read-out and setting: next, `CCOc1ccc(CN2CCN(CCCc3ccccc3)C(CCO)C2)cc1` (configuration not stated): 7.43% (inactive). Still for that read-out and setting: next, `Cc1cccc(Nc2nc(-c3ccccc3)cs2)n1`: -27.9% (inactive); `O=C(Cn1nnc(-c2ccccc2)n1)N/N=C/c1ccc(-c2ccc(Cl)cc2)o1`: 25.9% (inactive); `CCc1nc2ccc(C(=O)N3CCN(c4cccc(Cl)c4)CC3)cc2nc1CC`: -10.1% (inactive). `COc1ccc(C(=O)Nc2ccccc2C(=O)N2CCN(c3ccccc3)CC2)cc1`: the largest response in the series, negative = inhibition was 5.69% (inactive). Still for that read-out and setting: next, `Cc1ccc(C(=O)Oc2ccc(C(=S)N3CCOCC3)cc2)cc1`: -21.7% (inactive); `O=S(=O)(c1ccc(Cl)s1)N1CCC2(CC1)OCCO2`: 23.5% (inactive).

For `O=C(NC(Cc1c[nH]c2ccccc12)C(=O)O)/C(=C/c1ccco1)NC(=O)c1ccccc1` (configuration not stated), the Potency is 44.7 µM (active). In the case of `COc1ccc(N2C(=O)CC(N3CCC(C(N)=O)CC3)C2=O)cc1` (configuration not stated), the largest response in the series, negative = inhibition is -13.3% (inactive). Still for that read-out and setting: the same measure for `Cn1cnc2c1c(=O)n(Cc1ccccc1C#N)c(=O)n2C`: 4.28% (inactive).

Consider `CCOc1ccc(C(c2c(C)[nH][nH]c2=O)c2c(C)[nH][nH]c2=O)cc1OCC`, for which the largest response in the series, negative = inhibition is 2.34% (inactive). Still for that read-out and setting: next, `Cc1cc(O)c(C2(O)C(=O)Nc3ccccc32)cc1C` (configuration not stated): 0.726% (inactive). On to `Cc1cc(=O)[nH]c(SCC(N)=O)c1C#N`, for which the largest response in the series, negative = inhibition is -20.3% (inactive). Still for that read-out and setting: next, `CCOC(=O)[C@H]1[C@H]2COc3cc(OC)ccc3[C@@H]2N2C(=O)N(c3ccc(Br)cc3)C(=O)[C@@]12C`: 5.98% (inactive); `Cn1c2ccccc2c(=O)c2c(O)cccc21`: 1.81% (inactive); `CN(CC(=O)NCc1ccncc1)S(=O)(=O)c1ccc(Br)cc1`: 13.4% (inactive). Still for that read-out and setting: next, `CCOc1ccccc1CN1CCN(C2CCC2)CC1CCO` (configuration not stated): 17.6% (inactive).

The record behind these values is PubChem BioAssay AID1490 (National Center for Advancing Translational Sciences (NCATS), 2009).
